Measurements: PubChem BioAssay (NCI)
The panel holds about 83,000 compounds, 20% with a hit somewhere; the sample as a whole holds those more often.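 Note: values are percent growth. 100 is the growth of untreated cells, values between 100 and 0 indicate rising inhibition; between -100 and 0 indicates cell death.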 Active and inactive are the calls of the source.

Tested on: SNB-75 CNS
Test: NCI-60 one-dose screen, 48 h (100 = growth as untreated, 0 = no growth, -100 = all killed)
Details: 10 µM unless noted
Description: Growth inhibition of the SNB-75 human tumor cell line is measured as a screen for anti-cancer activity. Cells are grown in 96 well plates and exposed to the test compound for 48 hours. Compounds are tested at a single concentration, which is 10^-5 M for most compounds. The reported endpoint is percent growth (GI% or GIPRCNT), where numbers from 0 - 100% represent growth inhibition, and numbers from -100% - 0 represent cell death. For example, a value of 40 represents 60% growth inhibition. A value of 0 means no net growth occurred over the course of the experiment. A value of -40 indicates 40% of cells at the beginning of the experiment died by the end of the experiment. A value of -100 means all cells are dead at the end of the experiment.
NCI-60 Human Tumor Cell Lines Screen was performed using the standard one-dose NCI protocol, which is described in more detail at https://dtp.cancer.gov/discovery_development/nci-60/default.htm.
Compounds with GIPRCNT values below 10 were considered active. Activity score was based on GIPRCNT using the following formula: […]
Score is 0 for GIPRCNT values of 100 or above, 50 for GIPRCNT values of 0, and 100 for GIPRCNT values of -100.

Structure (SMILES)	growth
COc1ccc2nc(NC(=O)COc3cc(/C=C\c4cc(OC)c(OC)c(OC)c4)ccc3OC)sc2c1	-5.27% (active)
CC[C@H](C)[C@H](NC(=O)c1nccn1C)C(=O)N(C)[C@H](C[C@@H](OC(C)=O)c1nc(C(=O)N[C@@H](Cc2ccccc2)C[C@H](C)C(=O)OC)cs1)C(C)C	15.8% (inactive)
CC(=O)Oc1ccccc1C(=O)NCCC[Se]C#N	-35.1% (active)
O=P(N1CC1)(N1CC1)N1CCc2ccccc21	91.1% (inactive)
O=[N+]([O-])c1cc(I)cc([N+](=O)[O-])c1	93.2% (inactive)
O=C(O)c1c(Cl)n(Cc2ccc(O)cc2)c2ccc(O)cc12	80.6% (inactive)
COC(=O)[C@@H](C)C[C@H](Cc1ccccc1)NC(=O)c1csc(CC[C@H](C(C)C)N(C)C(=O)[C@@H](NC(=O)[C@H]2CCCCN2C)C(C)C)n1	42.6% (inactive)
CNC(=O)Oc1ccc2c(c1)OCO2	98.6% (inactive)
CCOC(=O)N[C@H]1CCc2c(Br)c(OC)c(OC)c(OC)c2-c2ccc(SC)c(=O)cc21	17.2% (inactive)
O=[N+]([O-])c1cc([N+](=O)[O-])c(Cl)cc1Cl	-97.7% (active)
CC[C@H](C)[C@H](NC(=O)C12C3C4C1C1C2C3C41NC)C(=O)N(C)[C@H](C[C@@H](OC(C)=O)c1nc(C(=O)N[C@@H](Cc2ccccc2)C[C@H](C)C(=O)OC)cs1)C(C)C (stereo not given in full)	31.4% (inactive)
CC[C@H](C)[C@H](NC(=O)N[C@@H](C)c1ccccc1)C(=O)N(C)[C@H](C[C@@H](OC(C)=O)c1nc(C(=O)N[C@@H](Cc2ccccc2)C[C@H](C)C(=O)OC)cs1)C(C)C	-0.0971% (active)
CC1[C@H](C)OC(=O)CC(O)CC(O)CC(O)CCC(O)C(O)C[C@]2(O)CC(O)C(C(=O)O)C(CC(OC3O[C@H](C)[C@@H](O)[C@H](N)[C@@H]3O)/C=C/C=C/C=C/C=C/CC/C=C/C=C/[C@H](C)[C@H]1O)O2 (stereo not given in full)	103% (inactive)
C=C1C[C@](OC)([C@H](O)C(=O)N[C@@H](OC)[C@@H]2C[C@@H](O)C(C)(C)[C@@H](C[C@@H](COC)OC)O2)O[C@H](C)[C@@H]1C	-100% (active)
Cc1c2cc(Cl)c3ccccc3c2c[n+]2ccccc12	-15.7% (active)
CNC(=O)Oc1ccc(N(C)C)cc1C(C)C	66.5% (inactive)
COc1cc(NCCCN=C(N)N)c2ncccc2c1	73.4% (inactive)
CCCCCCCC[n+]1ccc2ccccc2c1	69.4% (inactive)
CC(=O)O[C@H](C[C@H](C(C)C)N(C)C(=O)[C@@H](NC(=O)[C@H]1CCCCN1C)C(C)C)c1nc(C(=O)N[C@@H](Cc2ccccc2)C[C@H](C)C(=O)O)c(C(C)C)s1	22.6% (inactive)
ClCCN(CCCl)c1ccc(OCc2ccccc2)cc1	53.8% (inactive)

Structure (SMILES)	growth
O=C([O][Hg][CH2]C1COCC([CH2][Hg][O]C(=O)c2ccccc2)O1)c1ccccc1 (stereo not given)	92% (inactive)
C=CC[PH+](c1ccccc1)c1ccccc1.C=CC[PH+](c1ccccc1)c1ccccc1.[Cl][Pt][Cl]	66.2% (inactive)
CNCc1cccnc1	104% (inactive)
CCCC[C@H](NC(=O)[C@H]1CCCN1C)C(=O)N(C)[C@H](C[C@@H](OC(C)=O)c1nc(C(=O)N[C@@H](Cc2ccccc2)C[C@H](C)C(=O)OCC)cs1)C(C)C	51.5% (inactive)
Cc1cccc(N2CCN(C(C)C#N)CC2)c1 (stereo not given)	106% (inactive)
O=C(O)C(O)C(O)C1[O][Sb]([c]2ccc([N+](=O)[O-])cc2)[O]C1CO (stereo not given)	99.1% (inactive)
Oc1c(CCl)cc(Cl)cc1CCl	95.8% (inactive)
OCc1ccc2c(c1)OCO2	84.5% (inactive)
C/C=C(\C)C(=O)O[C@@H]1C(O)[C@H]2OC(COC(=O)CCC(=O)CCCCCC[C@H](CCCCC)O[C@@H]3OC(C)[C@H](OC(C)=O)C(O)[C@H]3O2)[C@H]1OC(=O)/C=C/c1ccccc1 (stereo not given in full)	1.65% (active)
CCCc1cc(O)c2c3c(c(=O)oc2c1)CN(C)CC3	-8.41% (active)
O=C(O)C(Cl)(Cl)C(F)(F)F	97.7% (inactive)
Fc1c[c-]c(-c2ccccn2)c(F)c1.[CH3-].[Pt+2].c1ccc([PH+](c2ccccc2)c2ccccn2)cc1	-5.13% (active)
CC12CCC(O)CC1=CCC1C2CCC2(C)C(O)CCC12 (stereo not given)	88% (inactive)
C=C1C(=O)O[C@H]2[C@H]1CC/C(COC(=O)C(=O)c1cn(Cc3ccccc3)c3ccccc13)=C\CC[C@@]1(C)O[C@@H]21	-75.2% (active)
COc1ccc(C(O)(C(=O)O)c2ccc(OC)cc2)cc1	101% (inactive)
CCCCCCCC[N+](C)(CCCCCCCC)CCCCCCCC	-100% (active)
CCCC(=O)O[C@@H]1C[C@H]2C[C@@H](O[C@@H]3O[C@@H](C)[C@@H](O)[C@@H](O)[C@H]3OC)C[C@@H](C[C@@H](C)/C=C/C=C\C[C@@H]3O[C@@H](C[C@@H]3C)[C@@H](O)C[C@H]3C[C@@]1(O)C(=O)O3)O2	55.4% (inactive)
COC(=O)C12CC(NC(=O)c3csc([C@@H](C[C@H](C(C)C)N(C)C(=O)[C@@H](NC(=O)[C@H]4CCCCN4C)C4CC4)OC(C)=O)n3)(C1)C2	43.4% (inactive)
COC(=O)[C@H](Cc1ccccc1)NC(=O)c1csc([C@@H](C[C@H](C(C)C)N(C)C(=O)[C@@H](NC(=O)[C@H]2CCCN2C)C2CC2)OC(C)=O)n1	39.2% (inactive)
CCCOC(=O)N[C@H]1CCc2c(Br)c(OC)c(OC)c(OC)c2-c2ccc(SC)c(=O)cc21	19.6% (inactive)
